This passage reports activation results from PubChem BioAssay AID1044 (The Scripps Research Institute Molecular Screening Center, 2008).

Among all 16,000 compounds or so, about 240 (1.5%) were called active. Rule as the data show it: active = activation above about 80%; inactive = the rest. The full list was thinned out, with actives kept by preference.

Sphingosine 1-phosphate receptor 1 (Homo sapiens), sequence (P21453 whole entry, looked up): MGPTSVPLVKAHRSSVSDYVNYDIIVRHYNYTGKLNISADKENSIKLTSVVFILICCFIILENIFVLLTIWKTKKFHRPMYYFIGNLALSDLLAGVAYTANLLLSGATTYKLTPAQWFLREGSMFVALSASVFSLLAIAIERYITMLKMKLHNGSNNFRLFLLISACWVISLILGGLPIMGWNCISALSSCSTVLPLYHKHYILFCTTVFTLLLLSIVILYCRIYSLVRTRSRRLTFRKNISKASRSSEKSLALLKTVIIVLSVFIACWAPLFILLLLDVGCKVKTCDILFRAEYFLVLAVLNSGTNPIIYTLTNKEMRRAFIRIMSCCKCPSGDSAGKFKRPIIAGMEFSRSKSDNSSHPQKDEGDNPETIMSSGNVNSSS

The assay addresses Sphingosine 1-phosphate receptor 1 (Homo sapiens) (UniProt P21453). In words: S1P1 (human) receptor agonism (AID 1044). As to conditions: S1P1 agonist cell-based reporter assay; at 4.5 µM; active compounds read high.
As to `Cn1c(=O)c(C#N)cn(-c2ccccc2)c1=O`, the activation is -15.9% (inactive).

`O=C(Nc1ccc(Cl)cc1)c1csc(COc2ccc3nonc3c2)n1`: the activation is -33.9% (inactive). Consider `FC(F)(F)C1=CC=NCCN1`, for which the activation was 1.36% (inactive). `CCOC(=O)Cc1nc(N)ncc1C(=O)OCC`: the activation is -10.1% (inactive).

`S=C(Nc1cccnc1)N1CCCN(Cc2ccc(Cl)cc2Cl)CC1`: the activation was 14.2% (inactive). For `O=c1oc2c3ccccc3c3oc(=O)sc3c2s1`, the activation is 11% (inactive). On to `NS(=O)(=O)c1ccc(Oc2c(Cl)cccc2[N+](=O)[O-])cc1`, for which the activation is -8.03% (inactive). The same measure for `CC(C)S(=O)(=O)c1cscc1N/C=C(/C#N)C(=O)c1cccs1`: 21.3% (inactive); for `Cc1onc(-c2ccccc2)c1CNS(=O)(=O)c1ccc2c(c1)OCCN2C`: -10.4% (inactive); for `NNC(=O)CSc1nnc(-c2ccccc2)n1-c1ccccc1`: 2.03% (inactive). For `CCOC(=O)NN(C(=O)OCC)c1c(C)c(C)c(C)c(C)c1C`, the activation was 6.8% (inactive). The same measure for `CCCc1c(C(=O)O)cnn1-c1ccc(Cl)cc1`: -21.8% (inactive). As for `O=C1OC2(CCCCC2)OC1c1ccccc1` (stereo not given), the figure is -9.78% (inactive); as for `COc1cc(NC(=O)COc2cc(Cl)c(Cl)cc2Cl)cc(OC)c1OC`, 22.5% (inactive). As for `Cc1oc(-c2ccc(Cl)cc2)cc1C(=O)N1CCN(Cc2ccccc2)CC1`, the figure is -6.1% (inactive); as for `CC1CC(NC(=O)/C(C#N)=C/c2ccc[nH]2)CC(C)(C)C1` (stereo not given), -5.85% (inactive); as for `CCOC(=O)C(NC(=O)Nc1ccccc1)(Nc1ccccc1OC)C(F)(F)F` (stereo not given), 5.29% (inactive).

As for `COc1cccc(NC(=S)NNC(=S)NC2CC3CCC2C3)c1` (stereo not given), the activation is 97.7% (active). `Cn1nc(C(C)(C)C)c(NC(=O)c2sccc2Cl)c1C(C)(C)C`: the activation was -7.37% (inactive). The same measure for `CC(C)(C)C(=O)Nc1c(Br)c(C2CC2)nn1-c1ccccc1`: 4.11% (inactive); for `O=C(NCc1ccc(F)cc1F)c1cc(C(F)(F)F)cc(C(F)(F)F)c1`: -5.72% (inactive); for `COc1ccc(-c2ccc(/C=N/NC(=O)CCc3ccc(O)cc3)s2)cc1`: 76.7% (inactive). As for `CC1(C)C=Cc2cc(-c3noc(-c4ccccc4)n3)ccc2O1`, the figure is 96.3% (active); as for `COc1ccc(CCNCC(O)Cn2ccc3ccccc32)cc1OC` (stereo not given), 5.51% (inactive); as for `CC(C)(C)OC(=O)n1ccc2cc(Br)ccc21`, 111% (active). As for `O=C(O)CSC(SCC(=O)O)c1ccc2c(c1)OCO2`, the activation was -4.07% (inactive). The same measure for `Cn1ncc(Br)c1NC(=O)C(C)(C)C`: 1.4% (inactive); for `COC(=O)c1sccc1NC(=S)Nc1ccc(C)cc1`: -27.1% (inactive); for `CCOC(=O)NC(=S)NC12CC3CC(CC(C3)C1)C2`: -14.8% (inactive). On to `Cc1cc(C)n(/N=c2\sc(-c3ccccc3)cn2C2CC3C=CC2C3)c(=O)c1C#N` (stereo not given), for which the activation was -8.12% (inactive). The same measure for `N/C(=N\OC(=O)Nc1ccccc1)c1ccc(Oc2c(Cl)cncc2Cl)cc1`: 13.7% (inactive); for `CCOC(=O)c1c(NC(=S)Nc2ccccc2)sc2c1CCN(C)C2`: -17.2% (inactive); for `CCOC(=O)Cc1csc(NC(NC(=O)OCC)(C(F)(F)F)C(F)(F)F)n1`: -11.5% (inactive). The same measure for `Cc1nc(C(=O)NNC(=S)Nc2ccccc2C(F)(F)F)cs1`: -8.43% (inactive); for `COc1cccc(C(=O)c2sc3nsc(SCc4ccc(F)cc4)c3c2N)c1`: 50.7% (inactive). For `COc1cccc(NC(=S)N(CCC#N)C2CCCCC2)c1`, the activation is -17.6% (inactive). As for `O=C1c2ccccc2O[C@@H](c2ccccc2)[C@@H]1NC1CCCCC1`, the figure is 75.6% (inactive). The same measure for `N#CC(C#N)=CNc1c(F)cccc1Cl`: 48.9% (inactive). The same measure for `NC(CC(=O)O)c1ccccc1` (stereo not given): 6.64% (inactive); for `S=C(SCc1ncon1)N1CCSCC1`: -1.22% (inactive); for `N#Cc1ccc(N2CCSCC2)cc1[N+](=O)[O-]`: -27.1% (inactive). `COc1ccc(OC)c(CNC(=O)Cc2cccs2)c1`: the activation is 2.66% (inactive).

For the molecule `CCCCCCNC(=O)NCCCCCC`, the activation is -9.06% (inactive). With `Cc1ccc([N+](=O)[O-])c(C(=O)NCC(=O)O)c1`, the activation is -20% (inactive). As for `CN1CCN(c2ccc(NC(=O)c3ccccc3)cc2)CC1`, the figure is 15.7% (inactive); as for `S=C(NNC(=S)NC1CC2C=CC1C2)NC1CC2C=CC1C2` (stereo not given), -6.61% (inactive). With `CCOC(=O)c1c(N/N=C\c2ccccc2O)n[nH]c1C`, the activation is -16.7% (inactive).

As to `O=C1NC(=O)c2cc([N+](=O)[O-])c(Sc3c(Cl)cccc3Cl)cc21`, the activation was 16.5% (inactive). As to `NNC(=O)c1csc(COc2ccc(C3SCCS3)cc2)n1`, the activation is 83% (active). Consider `COC(=O)c1c(C(=O)OC)c2n(c1C)CCS2`, for which the activation was 10.2% (inactive). The same measure for `O=C(O)Cc1csc(NC(=O)CSc2nnnn2-c2ccc(O)cc2)n1`: 0.38% (inactive). As for `CSc1nc2c(c(/C=C/c3ccccc3)c1C#N)CCC2`, the figure is -18.1% (inactive). Consider `OC1(C#Cc2ccccc2)CCN(Cc2ccccc2)CC1`, for which the activation is -10.7% (inactive).

In the case of `CCOC(=O)c1c(NS(=O)(=O)c2cccc3nsnc23)sc(C)c1C`, the activation is 117% (active).

As to `CO/N=C1\C(=O)N(C)c2ccccc21`, the activation was -2.23% (inactive). As for `CC(C)NC(=O)NNc1c(Cl)cncc1Cl`, the figure is 8.17% (inactive); as for `Cc1nn(S(=O)(=O)c2ccc(Cl)cc2)cc1-c1ccccc1`, -1.3% (inactive); as for `O=[N+]([O-])c1ccc(-c2ccc(I)cc2)cc1`, 1.05% (inactive). The same measure for `Cn1nc(-c2ccccc2)cc1N`: -14.4% (inactive); for `O=C(NCc1cccnc1)c1cnc2ccccc2n1`: -2.22% (inactive).

As to `COC(=O)c1ccccc1NC(=S)NNC(=O)c1ccc([N+](=O)[O-])cc1`, the activation is -4.53% (inactive). The same measure for `O=C(/C(=N\N=C\c1ccc2c(c1)OCO2)c1ccccc1)c1ccccc1`: 101% (active).

As to `O=C(Nc1ccccc1)O/N=C1/CCCc2occc21`, the activation is -2.45% (inactive).

Turning to `CCc1cccc(C)c1N(C(C)=O)C1=NCCC(=O)S1`, the activation was -5.03% (inactive). The same measure for `CSc1nc(N)n(-c2ccccc2)n1`: 5.77% (inactive). As for `CCCCc1c(COC)nc(-c2ccc(Cl)cc2)[nH]c1=O`, the figure is -10.5% (inactive); as for `COC(=O)c1ccc(S(=O)(=O)NNC(=O)c2cn3cc(C(F)(F)F)cc(Cl)c3n2)n1C`, -20.2% (inactive). The same measure for `Cc1cc(C(F)(F)F)nc2c(-c3noc(-c4ccccc4)n3)cnn12`: 23.9% (inactive).

`Cc1cc(CNCC(O)C(F)(F)F)no1` (stereo not given): the activation is -6.99% (inactive). Consider `CSC(C)C(=O)/C=C/N(C)C` (stereo not given), for which the activation is -15.9% (inactive). As for `CN(C)c1ccc(C=Nc2ccc(S(N)(=O)=O)cc2)cc1`, the figure is -3.85% (inactive); as for `Cc1nc(C)c(-c2ccnc(-c3ccc(Cl)cc3)n2)s1`, -14.5% (inactive); as for `CCOC(=O)c1sc2ccccc2c1N`, -24.7% (inactive). As to `Cc1ccc(NC(=O)c2ccccc2NC(=O)c2ccccc2)cc1`, the activation is -30.9% (inactive).

On to `c1ccc2sc(-c3csc(-c4ccc5c(c4)OCCO5)n3)nc2c1`, for which the activation is 7.46% (inactive). The same measure for `CSC(=Nc1ccccc1C(F)(F)F)N1CCCC1`: 62.5% (inactive); for `Cc1cc2nc(C)c(C)nc2cc1C`: -24.7% (inactive); for `NNC(=O)c1cc2ccccc2s1`: 8.06% (inactive).

For `Cc1csc(/N=C/N(C)C)c1C#N`, the activation is -3.89% (inactive). The same measure for `COCn1nnc2ccccc21`: 1.03% (inactive); for `COC(=O)c1cc(OC)c(OC)cc1NC(=O)c1ccccc1C(=O)O`: 14.4% (inactive). `COC(=O)c1ccsc1NC(C)=O`: the activation is -7.53% (inactive).

In the case of `O=C(O)c1nccnc1C(=O)O`, the activation is -16.2% (inactive). For `CCOC(=O)c1cc(C)nc(Sc2ccccc2NC(=O)Nc2ccc(Cl)cc2)c1C#N`, the activation was -5.59% (inactive). As for `O=S(=O)(c1ccccc1)c1cc(C(F)(F)F)cc(C(F)(F)F)c1`, the figure is 1.62% (inactive); as for `Cc1nc(C(F)(F)F)ccc1C(=O)NCCNc1ncccc1C(F)(F)F`, 3.52% (inactive); as for `Cc1ccc(Sc2cc(C)c(C)cc2N)c(C)c1`, 10.7% (inactive). The same measure for `O=c1oc2ccc(Cl)cc2cc1-c1ccc([N+](=O)[O-])cc1`: -9.38% (inactive); for `O=C(CSc1ccc(Cl)cc1)NCCSCc1ccco1`: 3.06% (inactive); for `Cc1nc2cc3c(cc2s1)OCO3`: 2.86% (inactive). The same measure for `O=C(c1cnn(-c2ccc(Cl)cc2)n1)c1cccs1`: 3.48% (inactive); for `O=C1CC(c2ccccc2)C(=O)N1Cc1cccs1` (stereo not given): 1.62% (inactive); for `O=C(Nc1ccc(F)cc1OC(F)(F)F)N1CCC(O)CC1`: -2.84% (inactive). With `O=C(O)c1ccccc1Nc1ccccc1F`, the activation was 2.49% (inactive). `COC(=O)c1cc(S(=O)(=O)NCc2csc(-c3cccs3)n2)oc1C`: the activation was 4.78% (inactive). For the molecule `Clc1ccc(-c2csc(-c3cnccn3)n2)s1`, the activation is 1.06% (inactive). `Nc1[nH]c(=O)nc2nc[nH]c12`: the activation was -5.12% (inactive).

On to `CC(C)N(C(=O)c1ccc(-c2ccccc2F)cc1)C(C)C`, for which the activation was 5.33% (inactive). As for `COc1c(Br)cc(C#N)cc1Br`, the figure is -9.06% (inactive); as for `CN(C)/C=C/C(=O)c1cc(C(C)(C)C)cc(C(C)(C)C)c1O`, 19.8% (inactive); as for `O=S(=O)(O)c1ncccn1`, 3.74% (inactive). As for `O=C(O)CC(CC(=O)O)c1ccc(C(F)(F)F)cc1`, the figure is 0.91% (inactive). As for `CCOC(=O)N/N=C(\C)c1cccc(NC(C)=O)c1`, the figure is 3.43% (inactive); as for `O=C(CNC(=O)c1ccccc1F)c1ccc(Br)cc1`, 84.7% (active).

For `Cc1ccc(S(=O)(=O)NC(=O)NCCSCc2ccco2)cc1`, the activation is -7.47% (inactive).
